The text below walks through data of PubChem BioAssay (EPA / NIEHS).

Inconclusive results are not listed. Calls of active or inactive are those of the source. The calls were made as follows, unless noted: active = hit-call score of the fitted dose curve at least 0.9, where 1 is the maximum; inconclusive = response in the unintended direction; inactive = score below 0.9.

Read-out in experiment [1]: solute carrier (SLCO1B1), SLCO1B1 (gene 10599)
The experiment is described as follows: LTEA_HepaRG_SLCO1B1: Life Technologies and Expression Analysis (LTEA) Assay for solute carrier (SLCO1B1) using HepaRG (AID 2283530; active = hit-call score of the fitted dose curve at least 0.9, where 1 is the maximum; inactive = score below 0.9). To be noted: mRNA level, 48 h; actives raise or lower the signal. The method in brief: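 Gain or loss of SLCO1B1 mRNA is fitted against the 0.5% DMSO vehicle in human HepaRG liver cells treated 48 h at up to 100 uM in half-log steps. Expression comes from qRT-PCR normalized to endogenous controls.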

Read-out in experiment [2]: sulfotransferase 2A1 (SULT2A1), SULT2A1 (gene 6822)
Put plainly: LTEA_HepaRG_SULT2A1: Life Technologies and Expression Analysis (LTEA) Assay for sulfotransferase 2A1 (SULT2A1) using HepaRG (AID 2283531; active = hit-call score of the fitted dose curve at least 0.9, where 1 is the maximum; inactive = score below 0.9). To be noted: mRNA level, 48 h; actives raise or lower the signal. The method in brief:
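Cells were plated and cultured 48 h, switched to serum-free induction medium, then dosed in duplicate for 48 h (8 concentrations, max 100 uM). RNA was isolated and SULT2A1 expression measured by qRT-PCR; gain or loss of signal fitted relative to DMSO.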

Read-out in experiment [3]: Transforming Growth Factor (TGFA), TGFA (gene 7039)
The experiment is described as follows: LTEA_HepaRG_TGFA: Life Technologies and Expression Analysis (LTEA) Assay for Transforming Growth Factor (TGFA) using HepaRG (AID 2283532; active = hit-call score of the fitted dose curve at least 0.9, where 1 is the maximum; inactive = score below 0.9). To be noted: mRNA level, 48 h; actives raise or lower the signal. The method in brief:
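Differentiated HepaRG cells exposed 48 hours in serum-free induction medium, 0.5% DMSO vehicle, 8-point half-log series from 100 uM, in duplicate. TGFA mRNA by TaqMan qRT-PCR, normalised to ACTB, GAPDH, POLR2A; bidirectional fit versus DMSO.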

Read-out in experiment [4]: TIMP1, TIMP1 (gene 7076)
The experiment is described as follows: LTEA_HepaRG_TIMP1: Life Technologies and Expression Analysis (LTEA) Assay for TIMP1 using HepaRG (AID 2283534; active = hit-call score of the fitted dose curve at least 0.9, where 1 is the maximum; inactive = score below 0.9;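 as to outcome: TaqMan qRT-PCR signal normalized to ACTB GAPDH and POLR2A housekeeping genes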). To be noted: mRNA level, 48 h; actives raise or lower the signal. The essentials:
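We dosed human liver HepaRG cultures for 48 hours with up to 100 uM test chemical and measured TIMP1 expression by qRT-PCR. Activity in either direction is fitted relative to the 0.5% DMSO vehicle.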

Read-out in experiment [5]: Tumor necrosis factor receptor 1 (TNFRSF1A), TNFRSF1A (gene 7132)
The experiment is described as follows: LTEA_HepaRG_TNFRSF1A: Life Technologies and Expression Analysis (LTEA) Assay for Tumor necrosis factor receptor 1 (TNFRSF1A) using HepaRG (AID 2283535; active = hit-call score of the fitted dose curve at least 0.9, where 1 is the maximum; inactive = score below 0.9). To be noted: mRNA level, 48 h; actives raise or lower the signal. The method in brief:
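Expression of TNFRSF1A in human HepaRG liver cells was measured by qRT-PCR 48 h after chemical dosing (maximum 100 uM). Bidirectional curve fitting used 0.5% DMSO as baseline.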

Read-out in experiment [6]: Thyroid Hormone Responsive (THRSP), THRSP (gene 7069)
The experiment is described as follows: LTEA_HepaRG_THRSP: Life Technologies and Expression Analysis (LTEA) Assay for Thyroid Hormone Responsive (THRSP) using HepaRG (AID 2283536; active = hit-call score of the fitted dose curve at least 0.9, where 1 is the maximum; inactive = score below 0.9). To be noted: mRNA level, 48 h; actives raise or lower the signal. The essentials:
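Differentiated HepaRG cells treated 48 h in serum-free induction medium with 8 half-log concentrations up to 100 uM (0.5% DMSO), duplicates. THRSP mRNA by TaqMan qRT-PCR normalised to ACTB, GAPDH, POLR2A; bidirectional fit versus DMSO.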

Read-out in experiment [7]: Cellular tumor antigen p53 (Homo sapiens) (UniProt P04637)
Put plainly: LTEA_HepaRG_TP53: Life Technologies and Expression Analysis (LTEA) Assay for Tumor Protein P53 (TP53) using HepaRG (AID 2283537; active = hit-call score of the fitted dose curve at least 0.9, where 1 is the maximum; inactive = score below 0.9). To be noted: mRNA level, 48 h; actives raise or lower the signal. The essentials: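 TP53 transcript measured by qRT-PCR, normalized to three housekeeping genes, after 48 h treatment of human HepaRG cultures with chemicals from 100 uM downward in half-log steps (0.5% DMSO vehicle, serum-free induction medium). Up- or down-regulation fitted against DMSO.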

Read-out in experiment [8]: UDP glucuronosyltransferase (UGT1A1), UGT1A1 (gene 54658)
The experiment is described as follows: LTEA_HepaRG_UGT1A1: Life Technologies and Expression Analysis (LTEA) Assay for UDP glucuronosyltransferase (UGT1A1) using HepaRG (AID 2283538; active = hit-call score of the fitted dose curve at least 0.9, where 1 is the maximum; inactive = score below 0.9). To be noted: mRNA level, 48 h; actives raise or lower the signal. The essentials: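 HepaRG cells, 0.5% DMSO vehicle, 48 h exposure in serum-free induction medium to 8-point half-log series topping at 100 uM, in duplicate. UGT1A1 mRNA by Fluidigm qRT-PCR, normalized to ACTB/GAPDH/POLR2A; bidirectional fit versus DMSO.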

Read-out in experiment [9]: UDP glucuronosyltransferase (UGT1A6), UGT1A6 (gene 54578)
The experiment is described as follows: LTEA_HepaRG_UGT1A6: Life Technologies and Expression Analysis (LTEA) Assay for UDP glucuronosyltransferase (UGT1A6) using HepaRG (AID 2283539; active = hit-call score of the fitted dose curve at least 0.9, where 1 is the maximum; inactive = score below 0.9). To be noted: mRNA level, 48 h; actives raise or lower the signal. The essentials: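 Endpoint is UGT1A6 transcript induction or loss in a human liver cell line, quantified by TaqMan qRT-PCR 48 h after dosing. Concentrations ran from 100 uM downward in half-log steps in 0.5% DMSO; activity was fitted in both directions versus vehicle.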

Read-out in experiment [10]: X-box binding protein 1 (XBP1), XBP1 (gene 7494)
Put plainly: LTEA_HepaRG_XBP1: Life Technologies and Expression Analysis (LTEA) Assay for X-box binding protein 1 (XBP1) using HepaRG (AID 2283540; active = hit-call score of the fitted dose curve at least 0.9, where 1 is the maximum; inactive = score below 0.9). To be noted: mRNA level, 48 h; actives raise or lower the signal. The method in brief:
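Human HepaRG monolayers receive test chemical for 48 h across an eight-point half-log series starting at 100 uM. XBP1 mRNA gain or loss is scored against DMSO by qRT-PCR.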

A short description of experiment [11]: LTEA_HepaRG_LDH_cytotoxicity: Cytotoxicity Assessment in the Life Technologies and Expression Analysis (LTEA) Assay (AID 2283563).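 As to AC50: LDH activity released into spent culture medium as a marker of cell death.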 The method in brief:
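Human HepaRG hepatic cells are treated with test chemicals for 48 h at up to 100 uM in 0.5% DMSO. Cytotoxicity is scored from medium LDH against the vehicle control.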

Experiment [12] can be described thus: TOX21_p53_BLA_p2_viability: Viability Assessment in the Tox21 HCT-116 p53 Agonism Beta-lactamase Assay, Phase 2 (AID 2283591).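 Also: actives lower the ATP signal meaning cytotoxicity.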 The essentials: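 HCT116 p53-bla cells, 4000/well, dosed after 5 h plating (217-fold dilution of DMSO stocks) and incubated 16 h at 37C. Viability taken as cellular ATP by CellTiter-Glo luminescence after 30 min RT; signal loss marks cytotoxicity.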

The target in experiment [13] is Cellular tumor antigen p53 (Homo sapiens) (UniProt P04637). The experiment is described as follows: TOX21_p53_BLA_p2_ratio: Tox21 HCT-116 p53 Agonism Beta-lactamase Assay, Ratio, Phase 2 (AID 2283592). The essentials:
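An inducible beta-lactamase reporter in HCT116 cells signals p53 pathway activation. After 16 h chemical exposure at 37C, cells load CCF4-AM substrate for 2 h at room temperature; activity is the cleaved/uncleaved emission ratio relative to DMSO.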

The nature of experiment [14]: TOX21_p53_BLA_p3_viability: Viability Assessment in the Tox21 HCT-116 p53 Agonism Beta-lactamase Assay, Phase 3 (AID 2283593).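 Also: cells exposed to compound for 16 h before reading.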 The method in brief:
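HCT116 cells, 4000/well, dosed 5 h after plating by pin transfer (217-fold dilution from DMSO stock) and incubated 16 h at 37C, 5% CO2. Viability read as ATP luminescence with CellTiter-Glo after 30 min at room temperature.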

The target in experiment [15] is Cellular tumor antigen p53 (Homo sapiens) (UniProt P04637). The experiment is described as follows: TOX21_p53_BLA_p3_ratio: Tox21 HCT-116 p53 Agonism Beta-lactamase Assay, Ratio, Phase 3 (AID 2283596). The method in brief:
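HCT116 p53-bla cells (4000/well) given compound in DMSO (217-fold dilution) after 5 h, incubated 16 h at 37C. CCF4-AM substrate 2 h at room temperature; 460/530 nm emission ratio, gain fitted against DMSO.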

Experiment [16] in a line: TOX21_p53_BLA_p4_viability: Viability Assessment in the Tox21 HCT-116 p53 Agonism Beta-lactamase Assay, Phase 4 (AID 2283597).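 Also: hits lower the luminescence signal meaning cytotoxicity.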 The method in brief:
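Compound exposure of HCT116 cells lasts 16 h at 37C, 5% CO2, with DMSO stocks diluted 217-fold. Cellular ATP is then quantified by CellTiter-Glo luminescence after 30 min at room temperature.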

Experiment [17] deals with Cellular tumor antigen p53 (Homo sapiens) (UniProt P04637). Put plainly: TOX21_p53_BLA_p5_ratio: Tox21 HCT-116 p53 Agonism Beta-lactamase Assay, Ratio, Phase 5 (AID 2283599). The essentials: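 HCT-116 p53-bla cells (4000/well) plated 5 h, dosed with compound (217-fold DMSO dilution) for 16 h at 37 C; CCF4-AM substrate 2 h at room temperature. Activity is the 460/530 nm emission ratio (405 nm excitation), fitted in gain-of-signal direction versus DMSO.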
Sequence of Cellular tumor antigen p53 (Homo sapiens) (P04637 whole entry, looked up): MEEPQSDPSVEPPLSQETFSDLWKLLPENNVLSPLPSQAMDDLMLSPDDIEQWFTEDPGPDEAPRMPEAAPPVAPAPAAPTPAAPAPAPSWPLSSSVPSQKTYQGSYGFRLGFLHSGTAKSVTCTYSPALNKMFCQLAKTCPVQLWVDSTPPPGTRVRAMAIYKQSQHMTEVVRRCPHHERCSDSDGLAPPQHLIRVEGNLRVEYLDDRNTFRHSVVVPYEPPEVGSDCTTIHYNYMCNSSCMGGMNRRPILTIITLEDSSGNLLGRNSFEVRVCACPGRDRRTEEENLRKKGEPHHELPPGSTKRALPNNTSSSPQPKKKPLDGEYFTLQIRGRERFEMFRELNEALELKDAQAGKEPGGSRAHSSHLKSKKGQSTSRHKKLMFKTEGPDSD

The nature of experiment [18]: TOX21_p53_BLA_p5_viability: Viability Assessment in the Tox21 HCT-116 p53 Agonism Beta-lactamase Assay, Phase 5 (AID 2283600). The essentials:
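Counter-readout for cytotoxicity: ATP-dependent luminescence from CellTiter-Glo, read in the beta-lactamase wells after 30 min at RT, following a 16 h compound exposure at 37C.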

Experiment [19] is described as follows: ATG_XTT_Cytotoxicity: Cytotoxicity Assessment in the Attagene TRANS-FACTORIAL HepG2 Assay (AID 2283584). The method in brief: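 Transfect HepG2 with GAL4-UAS reporter units, dose compound, incubate 24 h, then measure viable cell number by XTT. Fit concentration response against DMSO baseline.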

With `CC(C)(C)c1ccc(O)cc1`, the molecule was called inactive in [1], in [2], in experiment [3], in [4], in [5] and in experiment [6]. Moreover, the result in experiment [7], in [8], in experiment [9] and in [10] was inactive.
Regarding `CCOS(=O)(=O)OCC`, the call in experiment [1], in experiment [2], in experiment [3], in [4], in [5] and in [6] was inactive. For the same molecule, the call in experiment [7], in experiment [8], in experiment [9], in experiment [10], in experiment [11] and in experiment [12] was inactive. In addition, the result in [13], in experiment [14], in experiment [15], in [16], in experiment [17] and in experiment [18] was inactive.
`Nc1ccc(Cl)cc1`: the molecule was called inactive in experiment [1], in [2], in experiment [3], in experiment [4], in experiment [5] and in [6]. Further, the molecule was called inactive in experiment [7], in experiment [9], in [10], in experiment [11], in experiment [19] and in experiment [12]. Further, the outcome in [13], in experiment [14], in experiment [15], in experiment [16], in experiment [17] and in experiment [18] was inactive. The AC50 in experiment [8] is 36.5 µM (active).
As to `[N-]=[N+]=[N-]`, the molecule was called inactive in experiment [1], in [2], in [4], in experiment [9], in experiment [10] and in experiment [11]. Also, the call in [12], in experiment [13], in [14], in experiment [15], in experiment [16] and in experiment [17] was inactive. The call in experiment [18] was inactive. Also, the AC50 was 94.4 µM (active) in experiment [3]; 72.6 µM (active) in [5]; 50 µM (active) in [6]; 81.9 µM (active) in experiment [7]; 80.7 µM (active) in experiment [8].
With `CCCN(CCC)c1c([N+](=O)[O-])cc(C(C)C)cc1[N+](=O)[O-]`, the molecule was called inactive in experiment [1], in [2], in [3], in [6], in [10] and in experiment [11]. Besides, the outcome in experiment [19], in experiment [12], in experiment [13], in [14], in [15] and in experiment [16] was inactive. The molecule was called inactive in experiment [18]. For the same molecule, the half-maximal activity concentration (AC50) in experiment [4] was 0.11 µM (active); in experiment [5], 0.0432 µM (active); in experiment [7], 0.322 µM (active); in [8] it was 1.85 µM (active); in experiment [9], 1.17 µM (active).
Take `CCOc1ccc(C(C)(C)COCc2cccc(Oc3ccccc3)c2)cc1`: the outcome in [1], in experiment [2], in experiment [3], in experiment [4], in [5] and in experiment [6] was inactive. Also, the call in experiment [7], in experiment [10], in [11], in [19], in experiment [12] and in experiment [14] was inactive. Besides, the outcome in [18] was inactive. For the same molecule, the AC50 in experiment [8] is 10.2 µM (active).
With `O=P(Oc1ccccc1)(Oc1ccccc1)Oc1ccccc1`, the outcome in experiment [1], in experiment [2], in experiment [3], in [5], in experiment [6] and in experiment [9] was inactive. The molecule was classed as inactive in [10], in experiment [19], in experiment [12], in [13], in experiment [14] and in experiment [15]. In addition, the molecule was classed as inactive in [16], in experiment [17] and in experiment [18]. Moreover, the half-maximal activity concentration (AC50) in experiment [4] was 73.1 µM (active); in experiment [7] it was 50 µM (active); in experiment [8], 3.1 µM (active); in [11] it was 72.7 µM (active).
Turning to `Nc1ccc2ccccc2c1`, the result in experiment [1], in experiment [2], in [3], in [4], in experiment [5] and in experiment [7] was inactive. Moreover, the molecule was classed as inactive in experiment [9], in [10], in [11], in experiment [19], in experiment [12] and in experiment [13]. The outcome in experiment [15], in [16], in experiment [17] and in experiment [18] was inactive. For the same molecule, the half-maximal activity concentration (AC50) was 9.29 µM (active) in [6] and 18.8 µM (active) in experiment [8].
